# Key:
# [1] = biological target: Large ribosomal subunit protein eL38 (UniProt P49167); assay: cross-link between two proteins; cross-linking mass spectrometry
# [2] = biological target: Large ribosomal subunit protein eL6A (UniProt Q02326); assay: as above
# [3] = biological target: Large ribosomal subunit protein eL8B (UniProt P29453); assay: as above
# Pescadillo homolog = Pescadillo homolog (UniProt P53261); assay: as above
# [4] = biological target: Proteasome-interacting protein CIC1 (UniProt P38779); assay: as above
# [5] = biological target: Large ribosomal subunit protein uL13B (UniProt P26785); assay: as above
# [6] = biological target: Large ribosomal subunit protein uL4A (UniProt P10664); assay: as above
# [7] = biological target: Large ribosomal subunit protein uL4B (UniProt P49626); assay: as above
# [8] = biological target: Mitochondrial import inner membrane translocase subunit TIM14 (UniProt Q07914); assay: as above
# [9] = biological target: NET1-associated nuclear protein 1 (UniProt Q02931); assay: cross-link between two proteins
# [10] = biological target: Nucleolar complex protein 14 (UniProt Q99207); assay: cross-link between two proteins
# [11] = biological target: Ribosomal RNA-processing protein 12 (UniProt Q12754); assay: cross-link between two proteins
# Nucleolar protein 56 = Nucleolar protein 56 (UniProt Q12460); assay: cross-link between two proteins
# Nucleolar protein 58 = Nucleolar protein 58 (UniProt Q12499); assay: cross-link between two proteins; cross-linking mass spectrometry
# Prohibitin-2 = Prohibitin-2 (UniProt P50085); assay: as above
# [12] = biological target: Proteasome subunit alpha type-2 (UniProt P23639); assay: as above
# [13] = biological target: Proteasome subunit beta type-3 (UniProt P25451); assay: as above
# Chain of NET1-associated nuclear protein 1 (Q02931 whole entry): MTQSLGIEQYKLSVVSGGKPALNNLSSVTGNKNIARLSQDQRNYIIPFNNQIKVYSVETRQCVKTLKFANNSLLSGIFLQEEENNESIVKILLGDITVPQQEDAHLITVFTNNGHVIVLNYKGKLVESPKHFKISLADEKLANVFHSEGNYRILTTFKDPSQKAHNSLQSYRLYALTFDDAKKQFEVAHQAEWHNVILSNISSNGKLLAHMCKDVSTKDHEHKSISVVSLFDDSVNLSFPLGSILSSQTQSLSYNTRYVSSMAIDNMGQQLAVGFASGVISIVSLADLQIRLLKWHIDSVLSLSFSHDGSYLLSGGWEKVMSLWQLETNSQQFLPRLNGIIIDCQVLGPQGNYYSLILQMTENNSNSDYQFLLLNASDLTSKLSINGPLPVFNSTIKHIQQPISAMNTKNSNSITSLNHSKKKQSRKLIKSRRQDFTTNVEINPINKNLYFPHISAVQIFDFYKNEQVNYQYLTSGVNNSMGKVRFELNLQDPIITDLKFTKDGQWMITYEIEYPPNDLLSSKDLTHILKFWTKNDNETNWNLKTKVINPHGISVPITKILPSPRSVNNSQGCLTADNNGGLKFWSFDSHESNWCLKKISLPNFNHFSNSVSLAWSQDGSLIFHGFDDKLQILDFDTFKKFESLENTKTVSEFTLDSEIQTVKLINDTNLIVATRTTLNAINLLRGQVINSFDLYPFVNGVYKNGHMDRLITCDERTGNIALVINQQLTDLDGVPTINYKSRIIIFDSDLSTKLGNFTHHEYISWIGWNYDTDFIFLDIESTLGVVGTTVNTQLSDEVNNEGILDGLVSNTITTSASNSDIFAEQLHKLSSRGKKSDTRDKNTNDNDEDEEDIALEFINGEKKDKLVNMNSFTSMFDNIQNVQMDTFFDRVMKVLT
# Chain of Proteasome subunit alpha type-2 (P23639 whole entry): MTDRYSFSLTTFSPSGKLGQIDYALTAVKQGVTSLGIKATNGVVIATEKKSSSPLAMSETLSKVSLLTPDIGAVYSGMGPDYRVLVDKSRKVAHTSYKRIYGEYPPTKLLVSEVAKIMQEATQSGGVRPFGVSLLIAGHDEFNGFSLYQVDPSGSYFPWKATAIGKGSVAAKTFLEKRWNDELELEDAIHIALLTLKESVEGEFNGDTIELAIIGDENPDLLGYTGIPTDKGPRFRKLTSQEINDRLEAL
# Chain of Large ribosomal subunit protein eL8B (P29453 whole entry): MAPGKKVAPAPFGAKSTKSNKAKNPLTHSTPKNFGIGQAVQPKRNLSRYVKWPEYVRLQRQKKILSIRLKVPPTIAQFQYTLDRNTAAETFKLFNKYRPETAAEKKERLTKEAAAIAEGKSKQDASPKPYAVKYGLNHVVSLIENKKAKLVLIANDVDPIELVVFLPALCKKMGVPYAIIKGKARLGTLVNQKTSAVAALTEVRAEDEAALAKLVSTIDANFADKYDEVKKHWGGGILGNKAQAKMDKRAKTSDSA
# Chain of Pescadillo homolog (P53261 whole entry): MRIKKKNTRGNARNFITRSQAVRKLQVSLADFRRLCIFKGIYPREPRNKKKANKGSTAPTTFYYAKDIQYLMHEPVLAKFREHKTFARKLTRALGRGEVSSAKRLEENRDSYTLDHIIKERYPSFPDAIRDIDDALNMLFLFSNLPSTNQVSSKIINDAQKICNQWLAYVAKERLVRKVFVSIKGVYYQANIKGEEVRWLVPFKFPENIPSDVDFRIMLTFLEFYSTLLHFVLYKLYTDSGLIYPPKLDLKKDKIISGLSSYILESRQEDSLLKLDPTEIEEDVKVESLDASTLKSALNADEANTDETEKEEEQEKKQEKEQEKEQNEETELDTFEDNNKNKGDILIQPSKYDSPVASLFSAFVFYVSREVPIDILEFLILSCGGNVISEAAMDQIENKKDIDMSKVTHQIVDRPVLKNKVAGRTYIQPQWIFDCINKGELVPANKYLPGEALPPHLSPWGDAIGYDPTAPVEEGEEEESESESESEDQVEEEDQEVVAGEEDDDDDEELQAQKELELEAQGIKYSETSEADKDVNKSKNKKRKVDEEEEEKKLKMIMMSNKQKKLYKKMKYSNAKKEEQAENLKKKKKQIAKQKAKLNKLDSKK
# Chain of Proteasome-interacting protein CIC1 (P38779 whole entry): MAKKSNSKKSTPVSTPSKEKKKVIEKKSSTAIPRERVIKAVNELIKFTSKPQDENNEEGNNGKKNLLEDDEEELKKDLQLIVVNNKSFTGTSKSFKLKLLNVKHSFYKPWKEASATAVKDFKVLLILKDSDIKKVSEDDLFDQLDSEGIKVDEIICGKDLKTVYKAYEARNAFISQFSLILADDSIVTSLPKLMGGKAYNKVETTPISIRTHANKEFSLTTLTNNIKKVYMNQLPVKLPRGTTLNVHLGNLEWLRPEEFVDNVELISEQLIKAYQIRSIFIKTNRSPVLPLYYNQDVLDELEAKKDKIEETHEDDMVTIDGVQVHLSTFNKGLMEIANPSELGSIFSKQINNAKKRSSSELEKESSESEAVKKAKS
# Chain of Mitochondrial import inner membrane translocase subunit TIM14 (Q07914 whole entry): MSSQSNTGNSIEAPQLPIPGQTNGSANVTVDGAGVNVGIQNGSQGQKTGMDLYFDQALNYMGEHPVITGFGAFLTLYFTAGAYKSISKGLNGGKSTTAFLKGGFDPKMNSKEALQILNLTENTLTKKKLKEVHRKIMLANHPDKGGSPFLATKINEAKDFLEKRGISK
# Chain of Large ribosomal subunit protein eL38 (P49167 whole entry): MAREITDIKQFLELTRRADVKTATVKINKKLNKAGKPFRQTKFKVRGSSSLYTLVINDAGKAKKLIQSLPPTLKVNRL
# Chain of Large ribosomal subunit protein uL3, P14126 (P14126 whole entry): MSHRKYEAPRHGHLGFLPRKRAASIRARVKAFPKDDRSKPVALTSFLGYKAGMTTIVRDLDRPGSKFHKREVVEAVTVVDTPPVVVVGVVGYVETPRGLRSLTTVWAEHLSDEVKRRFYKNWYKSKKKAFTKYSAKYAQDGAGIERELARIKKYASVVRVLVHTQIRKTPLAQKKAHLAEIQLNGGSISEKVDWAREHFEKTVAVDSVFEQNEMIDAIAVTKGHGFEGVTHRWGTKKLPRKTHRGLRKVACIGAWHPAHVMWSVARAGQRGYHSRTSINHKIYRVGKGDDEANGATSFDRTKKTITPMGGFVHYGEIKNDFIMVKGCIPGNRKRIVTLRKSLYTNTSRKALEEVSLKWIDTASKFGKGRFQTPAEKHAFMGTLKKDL
# Chain of Large ribosomal subunit protein eL32, P38061 (P38061 whole entry): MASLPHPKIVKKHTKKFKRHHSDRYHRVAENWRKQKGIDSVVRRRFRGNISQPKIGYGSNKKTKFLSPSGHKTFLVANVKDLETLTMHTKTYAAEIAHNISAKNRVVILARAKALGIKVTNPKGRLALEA
# Chain of Prohibitin-2 (P50085 whole entry): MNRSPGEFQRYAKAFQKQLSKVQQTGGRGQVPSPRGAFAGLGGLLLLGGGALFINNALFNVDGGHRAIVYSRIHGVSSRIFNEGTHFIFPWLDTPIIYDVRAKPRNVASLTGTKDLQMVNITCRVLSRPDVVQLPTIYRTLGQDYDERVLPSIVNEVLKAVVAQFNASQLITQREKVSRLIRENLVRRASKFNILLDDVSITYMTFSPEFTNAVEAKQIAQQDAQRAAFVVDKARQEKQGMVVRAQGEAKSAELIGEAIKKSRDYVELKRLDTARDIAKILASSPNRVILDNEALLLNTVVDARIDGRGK
# Chain of Large ribosomal subunit protein eL6A (Q02326 whole entry): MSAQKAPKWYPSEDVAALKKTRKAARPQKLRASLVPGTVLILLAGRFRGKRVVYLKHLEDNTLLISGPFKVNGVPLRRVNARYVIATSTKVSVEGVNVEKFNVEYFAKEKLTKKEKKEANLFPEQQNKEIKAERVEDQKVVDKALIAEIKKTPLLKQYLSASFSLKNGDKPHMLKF
# Chain of Nucleolar protein 58 (Q12499 whole entry): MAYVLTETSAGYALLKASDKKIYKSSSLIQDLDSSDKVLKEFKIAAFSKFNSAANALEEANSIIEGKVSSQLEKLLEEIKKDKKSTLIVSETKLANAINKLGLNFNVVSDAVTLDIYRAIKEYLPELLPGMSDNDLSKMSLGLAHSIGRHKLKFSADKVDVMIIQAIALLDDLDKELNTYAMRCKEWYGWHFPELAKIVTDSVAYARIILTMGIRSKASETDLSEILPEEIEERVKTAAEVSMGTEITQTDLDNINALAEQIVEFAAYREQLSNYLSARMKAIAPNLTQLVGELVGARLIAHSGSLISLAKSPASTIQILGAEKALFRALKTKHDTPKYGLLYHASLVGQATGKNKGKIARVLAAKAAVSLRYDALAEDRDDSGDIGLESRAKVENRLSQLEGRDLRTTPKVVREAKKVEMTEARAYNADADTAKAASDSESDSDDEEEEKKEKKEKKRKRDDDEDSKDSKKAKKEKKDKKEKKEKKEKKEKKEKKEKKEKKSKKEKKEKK
# Chain of Nucleolar protein 56 (Q12460 whole entry): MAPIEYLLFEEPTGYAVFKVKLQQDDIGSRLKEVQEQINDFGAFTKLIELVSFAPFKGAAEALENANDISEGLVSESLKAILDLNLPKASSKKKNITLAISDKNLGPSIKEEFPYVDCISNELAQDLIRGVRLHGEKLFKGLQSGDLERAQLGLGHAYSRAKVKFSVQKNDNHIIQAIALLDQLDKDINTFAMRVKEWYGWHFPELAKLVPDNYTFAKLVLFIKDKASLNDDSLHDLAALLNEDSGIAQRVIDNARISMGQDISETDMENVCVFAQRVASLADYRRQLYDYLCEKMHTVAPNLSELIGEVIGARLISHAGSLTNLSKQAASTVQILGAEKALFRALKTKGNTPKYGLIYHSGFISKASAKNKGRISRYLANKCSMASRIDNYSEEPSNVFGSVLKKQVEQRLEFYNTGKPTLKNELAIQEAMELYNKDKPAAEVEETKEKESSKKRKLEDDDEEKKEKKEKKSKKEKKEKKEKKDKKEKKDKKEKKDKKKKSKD
# Chain of Large ribosomal subunit protein uL13B (P26785 whole entry): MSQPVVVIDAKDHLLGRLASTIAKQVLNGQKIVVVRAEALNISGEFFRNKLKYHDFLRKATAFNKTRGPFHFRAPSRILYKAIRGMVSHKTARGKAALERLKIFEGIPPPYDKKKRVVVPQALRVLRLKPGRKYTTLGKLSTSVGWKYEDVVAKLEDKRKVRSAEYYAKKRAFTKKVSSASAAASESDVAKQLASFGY
substance,measurement,setting,value
"Large ribosomal subunit protein eL22A, P05749",listed as a hit,[1],yes
"Large ribosomal subunit protein eL32, P38061",listed as a hit,[2],yes
"Large ribosomal subunit protein eL8A, P17076",listed as a hit,[3],yes
same,listed as a hit,Pescadillo homolog,yes
same,listed as a hit,[4],yes
"Large ribosomal subunit protein eL27A, P0C2H6",listed as a hit,[3],yes
"Large ribosomal subunit protein uL3, P14126",listed as a hit,[5],yes
"Large ribosomal subunit protein uL30A, P05737",listed as a hit,[6],yes
same,listed as a hit,[7],yes
"Mitochondrial import inner membrane translocase subunit TIM16, P42949",listed as a hit,[8],yes
"U3 small nucleolar RNA-associated protein 10, P42945",listed as a hit,[9],yes
"U3 small nucleolar RNA-associated protein 8, P53276",listed as a hit,[9],yes
"Essential nuclear protein 1, P38333",listed as a hit,[10],yes
same,listed as a hit,[11],yes
"rRNA 2'-O-methyltransferase fibrillarin, P15646",listed as a hit,Nucleolar protein 56,yes
same,listed as a hit,Nucleolar protein 58,yes
"Large ribosomal subunit protein eL8B, P29453",listed as a hit,Pescadillo homolog,yes
same,listed as a hit,[4],yes
"Prohibitin-1, P40961",listed as a hit,Prohibitin-2,yes
"Proteasome subunit alpha type-1, P21243",listed as a hit,[12],yes
"Proteasome subunit alpha type-3, P23638",listed as a hit,[12],yes
same,listed as a hit,[13],yes

# — article PMC11066047
